TWEAK Fn14 block: inhibitors of TWEAK-Fn14 signaling, primary screen, luciferase reporter cells, uHTS; inhibition, % at 10 µM; TWEAK-stimulated Fn14 reporter cells, luciferase luminescence, 8 h; 2% of 360,000 active; in the data active = inhibition above about 50%
EBV LMP1 NFkB: EBV LMP1-driven NF-kappaB luciferase reporter inhibitors, primary screen, cell-based, luminescence, single point. 0.69% of 350,000 active. inhibition, % at 12.5 µM. LMP1-induced NF-kappaB luciferase reporter cells. AID 504558, 2011; in the data active = inhibition above about 41%; inconclusive = no clear call, values can overlap the other calls
TROY NFkB inh: inhibitors of TROY-driven NF-kB signaling, primary screen, Q293 LMP1-TROYcd cells, NF-kB luciferase, uHTS; Q293 LMP1-TROYcd NF-kB luciferase reporter, 4 h; 0.98% of 360,000 active; inhibition, % at 10 µM; AID 1347056, 2019;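 active = compounds whose plate-normalised and pattern-corrected inhibition of the luciferase reporter signal at the single screening dose is 50% or more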
LGR2 antag: inhibitors of bursicon-induced LGR2 CRE-luciferase signal, primary screen, cell-based, HEK293, CRE-luciferase reporter, bursicon stimulation; Drosophila bursicon receptor LGR2 (rickets); bursicon-stimulated, 4 h; inhibition, % at 9.99 µM; 0.35% of 380,000 active;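 active = drop in luminescence signal, shown as inhibition above about 50% in the replicate tests, limit read from the data, passing the limit was not always enough; inconclusive = probably only some replicates passing the limit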;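 also: agonist challenge used bursicon conditioned medium at about half maximal strength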
EWS-Fli inh: EWS/Fli-driven NR0B1 reporter inhibitors, primary screen, A673 cells, NR0B1 luciferase, luminescence, MLPCN library; viability-normalised; 0.67% of 350,000 active; inhibition, % at 12.6 µM;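 active = mean inhibition of at least 50% after viability correction, with every replicate also passing that limit; inconclusive = mean reaches 50% but only one of two replicates passes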;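 also: firefly luciferase signal divided by Alamar Blue viability fluorescence both relative to DMSO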
Large screens that a line does not name were inactive. Hits are enriched below; roughly 2.6% of the tested compounds scored in any of these assays.

C=C(CCC(=O)c1ccccc1)C(=O)c1ccccc1	TWEAK Fn14 block 57 (no result: LGR2 antag)
C[C@@H]1CN([C@@H](C)CO)C(=O)c2cc(NS(=O)(=O)c3ccc(F)cc3)ccc2O[C@@H]1CN(C)Cc1ccc(C(F)(F)F)cc1	EWS-Fli inh 75 (no result: TWEAK Fn14 block, EBV LMP1 NFkB, TROY NFkB inh)
CN1C(=O)c2cc(NC(=O)C3CC3)ccc2OC[C@H]2O[C@@H](CC(=O)NCCc3ccncc3)CC[C@H]21	none (no result: TWEAK Fn14 block, EBV LMP1 NFkB, TROY NFkB inh)
C[C@@H]1CN([C@H](C)CO)C(=O)Cc2cc(NC(=O)Cn3cnnn3)ccc2O[C@@H]1CN(C)S(=O)(=O)c1ccccc1	none (no result: TWEAK Fn14 block, EBV LMP1 NFkB, TROY NFkB inh)
CCSc1nc(-c2ccccc2)nc(C(Cl)Cl)n1	EBV LMP1 NFkB 67
COc1ccc(S(=O)(=O)Nc2ccc3c(c2)C(=O)N(C)C[C@H](OC)[C@H](C)CN[C@H](C)CO3)cc1	none (no result: TWEAK Fn14 block, EBV LMP1 NFkB, TROY NFkB inh)
C[C@@H]1CCCCO[C@@H](CN(C)Cc2ccc(C(F)(F)F)cc2)[C@H](C)CN([C@@H](C)CO)C(=O)c2cc(NS(=O)(=O)c3ccc(F)cc3)ccc2O1	EWS-Fli inh 71 (no result: TWEAK Fn14 block, EBV LMP1 NFkB, TROY NFkB inh)
CC1=C(CC(=O)c2ccc(Cl)cc2)C(=O)c2ccccc2C1=O	TWEAK Fn14 block 72, TROY NFkB inh 70 (no result: LGR2 antag, EWS-Fli inh)
O=C(CCN1C(=O)/C(=C/c2ccccc2Cl)SC1=S)NNC(=O)c1cccnc1	none
O=S1(=O)CC(c2ccccc2)=NN=C(c2ccccc2)C1	TWEAK Fn14 block 88.6
Cc1c(C(=O)OCC(C)C)[nH]c2c1C(=O)CC(c1ccco1)C2 (configuration not stated)	EWS-Fli inh 53
CO[C@@H]1CN(C)C(=O)c2ccc(NS(C)(=O)=O)cc2OC[C@@H](C)N(CC2CCOCC2)C[C@H]1C	none (no result: TWEAK Fn14 block, EBV LMP1 NFkB, TROY NFkB inh)
CCN1C(=O)c2ccccc2Sc2ccc(C(=O)NCCCN3CCCCC3)cc21	none
CC1=NN(c2nc(-c3ccc(C)cc3)cs2)C(=O)C1N=Nc1ccccc1O (configuration not stated)	TWEAK Fn14 block 62
CCC(=O)N1C[C@H](C)[C@H](OC)CN(C)C(=O)c2ccc(NC(=O)NC(C)C)cc2OC[C@H]1C	none (no result: TWEAK Fn14 block, EBV LMP1 NFkB, TROY NFkB inh)
COC(=O)c1cc(NC(=O)Nc2cccc(Cl)c2)ccc1Cl	TWEAK Fn14 block 78
C[C@H]1CN([C@@H](C)CO)S(=O)(=O)c2ccc(-c3ccc(F)cc3)cc2O[C@@H]1CN(C)C(=O)C1CCC1	none (no result: TWEAK Fn14 block, EBV LMP1 NFkB, TROY NFkB inh)
CN(C)CC(=O)N1[C@@H]2Cn3c(ccc(-c4cccnc4)c3=O)[C@H]1[C@@H](C(=O)NC1CCCC1)[C@@H]2CO	none (no result: TWEAK Fn14 block, EBV LMP1 NFkB, TROY NFkB inh)
Oc1[nH]c2c(Cl)cc(Cl)cc2c1N=NC(=S)NCC1CCCO1 (configuration not stated)	TWEAK Fn14 block 103 (no result: EWS-Fli inh)
Cc1ccc(S(=O)(=O)Nc2ccc3c(c2)C(=O)N([C@@H](C)CO)C[C@@H](C)[C@H](CN(C)C(=O)CCC(F)(F)F)OCCCC[C@H](C)O3)cc1	none (no result: TWEAK Fn14 block, EBV LMP1 NFkB, TROY NFkB inh)
COC(=O)C[C@H]1CC[C@@H]2[C@H](COc3ccc(NC(=O)Cc4cccs4)cc3C(=O)N2C)O1	none (no result: TWEAK Fn14 block, EBV LMP1 NFkB, TROY NFkB inh)
Cc1ccccc1NC(=S)NNC(=O)c1csc2c1CCC(C)C2 (configuration not stated)	TWEAK Fn14 block 87, TROY NFkB inh 80 (no result: EWS-Fli inh)
COc1ccc(C(=O)Nc2nc3ccccc3c(=O)[nH]2)cc1	TWEAK Fn14 block 53, LGR2 antag inconclusive
CCOc1ccc(CN2C(=O)c3ccccc3C2=O)cc1C(=O)NC1CC(C)(C)NC(C)(C)C1	EBV LMP1 NFkB 71
O=c1[nH]c2c(s1)C(c1ccccc1)C1C3CCC(C3)C1S2 (configuration not stated)	none (no result: LGR2 antag, EWS-Fli inh)
CC(C)n1cnc2c(NCc3ccc(S(N)(=O)=O)cc3)nc(NCc3ccc(S(N)(=O)=O)cc3)nc21	none
c1ccc(Nc2ccnc(Nc3ccccc3)n2)cc1	TWEAK Fn14 block 55
O=C(C#Cc1ccccc1)Nc1cccc(F)c1	TWEAK Fn14 block 70
COc1ccc(-c2cc3nc(C)n(N)c(=O)c3s2)cc1	TWEAK Fn14 block 101, EBV LMP1 NFkB 76, TROY NFkB inh 81, LGR2 antag 101, EWS-Fli inh 90
O=C(C[C@H]1CC[C@@H](NC(=O)CN2CCOCC2)[C@@H](CO)O1)NC1CCC1	none (no result: TWEAK Fn14 block, EBV LMP1 NFkB, TROY NFkB inh)
COc1ccc(S(=O)(=O)Nc2ccc3c(c2)C(=O)N([C@H](C)CO)C[C@@H](C)[C@H](CN(C)C(=O)Nc2cccc4ccccc24)O3)cc1	none (no result: TWEAK Fn14 block, EBV LMP1 NFkB, TROY NFkB inh)
Cc1cc(C)cc(NC(=O)Nc2ccc3c(c2)C(=O)N(C)[C@@H]2CC[C@@H](CC(=O)O)O[C@@H]2CO3)c1	none (no result: TWEAK Fn14 block, EBV LMP1 NFkB, TROY NFkB inh)
COc1ccc(-c2cn3cc(C)ccc3n2)cc1OC	none (no result: LGR2 antag, EWS-Fli inh)
CN1CCN(C(=O)C[C@@H]2CC[C@@H]3[C@H](COc4ccc(NC(=O)C5CCC5)cc4C(=O)N3C)O2)CC1	none (no result: TWEAK Fn14 block, EBV LMP1 NFkB, TROY NFkB inh)
CCCC#Cc1ccc([C@H]2[C@H](CO)N3C(=O)CN(C(=O)c4ccncc4)C[C@@H]23)cc1	none (no result: TWEAK Fn14 block, EBV LMP1 NFkB, TROY NFkB inh)
COCC(=O)N1CC(=O)N2[C@H](CO)[C@@H](c3ccc(C#CCc4ccccc4)cc3)[C@H]2C1	none (no result: TWEAK Fn14 block, EBV LMP1 NFkB, TROY NFkB inh)

Bioassay records from PubChem BioAssay.
